Among the data in PubChem BioAssay (NCI) are growth values, retold here.

About 83,000 compounds went through this panel and 20% of them were active in at least one assay; those are over-represented in the sample as a whole.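 96-well plates, one dose, 48 hours. Percent growth reported; active if below 10.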 A number with no mark means an inactive call. Calls of active or inactive are those of the source.

Some test systems named below: SR leukemia; RPMI-8226 leukemia; OVCAR-8 ovarian; OVCAR-5 ovarian; SK-OV-3 ovarian; IGROV1 ovarian; OVCAR-3 ovarian; HS 578T breast; NCI/ADR-RES ovarian; T-47D breast; MDA-MB-435 melanoma; SW-620 colon; MCF7 breast; HCT-116 colon; KM12 colon; BT-549 breast; HCC-2998 colon; OVCAR-4 ovarian.
Holding throughout (assay): NCI-60 one-dose screen, 48 h (100 = growth as untreated, 0 = no growth, -100 = all killed)
Holding throughout (conditions): 10 µM unless noted

Regarding `CC(C)=CCC/C(C)=C/CC/C(C)=C/CC/C(C)=C/CSC[C@H](NC(=O)CCCCCN1CCN(C)CC1)C(=O)NC1CCCCC1`, the growth in the experiment with SR leukemia is 2.5% (active); in the experiment on RPMI-8226 leukemia, 63.4%; in the experiment on OVCAR-8 ovarian, 90.3%; in the experiment with OVCAR-5 ovarian, 85%; in the experiment with SK-OV-3 ovarian it was 96.5%; in the experiment with IGROV1 ovarian, 80.6%. Further, the growth with OVCAR-3 ovarian was 91.1%; in the experiment with HS 578T breast it was 95.7%; with NCI/ADR-RES ovarian, 86.9%; in the experiment on T-47D breast it was 58.3%; with MDA-MB-435 melanoma, 48.5%; in the experiment on SW-620 colon it was -12.9% (active). For the same molecule, the results for the growth with MCF7 breast, in the experiment with HCT-116 colon and with KM12 colon were 17%, 6.51% (active) and 81.7%, respectively.

For `O=C(O)c1cccc2c1-c1ccc(Cl)cc1C2`, the growth is 88.2% with SR leukemia; 102% in the experiment with RPMI-8226 leukemia; 107% in the experiment with OVCAR-8 ovarian; 115% with OVCAR-5 ovarian; 117% in the experiment with SK-OV-3 ovarian; 114% with IGROV1 ovarian. Also, the growth with OVCAR-3 ovarian was 118%; in the experiment on HS 578T breast, 103%; in the experiment with T-47D breast, 97.9%; with BT-549 breast, 113%; in the experiment with MDA-MB-435 melanoma, 106%; in the experiment with SW-620 colon, 111%. The growth in the experiment with MCF7 breast was 104%; in the experiment with HCT-116 colon it was 107%; in the experiment on HCC-2998 colon, 106%; with KM12 colon, 108%.

Regarding `COc1cc(-c2cc(-c3nc4ccccc4[nH]3)[nH]n2)cc(OC)c1OC`, the growth with SR leukemia was 11.1%; in the experiment on RPMI-8226 leukemia it was -24.9% (active); in the experiment on OVCAR-5 ovarian, 93.9%; in the experiment with OVCAR-4 ovarian, 44.3%; with SK-OV-3 ovarian, 42.4%; with IGROV1 ovarian, 47.4%. The growth with OVCAR-3 ovarian was 33.8%; in the experiment with NCI/ADR-RES ovarian it was 36.2%; with T-47D breast, 6.65% (active); in the experiment with BT-549 breast, 36.4%; in the experiment with MDA-MB-435 melanoma, 19.2%; in the experiment with SW-620 colon, 59.4%. Besides, the growth is 44.2% with MCF7 breast, 38.7% with HCT-116 colon, 71.4% in the experiment on HCC-2998 colon and 27% in the experiment with KM12 colon.

Turning to `O=C1NC(=Nc2ccc(S(=O)(=O)Nc3nccs3)cc2)S/C1=C\c1coc2ccccc2c1=O`, the growth with SR leukemia is 88.9%; with RPMI-8226 leukemia it was 101%; in the experiment on OVCAR-5 ovarian, 121%; with OVCAR-4 ovarian, 102%; in the experiment on SK-OV-3 ovarian, 91.5%; in the experiment with IGROV1 ovarian it was 98.1%. The growth in the experiment on OVCAR-3 ovarian was 117%; with HS 578T breast, 90.8%; with NCI/ADR-RES ovarian, 106%; in the experiment on T-47D breast it was 97.1%; with BT-549 breast it was 106%; in the experiment on MDA-MB-435 melanoma, 124%. The growth in the experiment on SW-620 colon is 99.7%; with MCF7 breast it was 88%; in the experiment on HCT-116 colon it was 104%; in the experiment with HCC-2998 colon, 99.1%; in the experiment with KM12 colon, 113%.

Regarding `CC(c1ccccc1)N1C(=O)C(C2SC(=S)N(C(C)c3ccccc3)C2=O)SC1=S` (stereo not given), the growth with SR leukemia was 41.4%; in the experiment with OVCAR-8 ovarian it was 96.6%; in the experiment on OVCAR-5 ovarian, 98.8%; with OVCAR-4 ovarian it was 97.2%; in the experiment on SK-OV-3 ovarian, 106%; with IGROV1 ovarian, 76.5%. Moreover, the growth in the experiment on OVCAR-3 ovarian was 76.8%; in the experiment with HS 578T breast, 96%; with NCI/ADR-RES ovarian, 97.9%; with T-47D breast, 73.2%; in the experiment with BT-549 breast it was 89.5%; in the experiment with MDA-MB-435 melanoma, 57.2%. Further, the growth was 54.7% in the experiment with SW-620 colon; 25.8% in the experiment on MCF7 breast; 57% with HCT-116 colon; 107% with HCC-2998 colon; 67.9% with KM12 colon.

In the case of `Oc1ccccc1/C=N\NC(=S)Nc1ccc(F)cc1`, the growth with SR leukemia was 11.5%; in the experiment on RPMI-8226 leukemia it was 41.1%; in the experiment on OVCAR-8 ovarian it was 21.9%; with OVCAR-5 ovarian, 55%; in the experiment with SK-OV-3 ovarian, 33.8%; with IGROV1 ovarian it was 20%. Further, the growth was 34.4% with OVCAR-3 ovarian; 32.5% with HS 578T breast; -2.4% (active) in the experiment on NCI/ADR-RES ovarian; 42% with T-47D breast; 21.8% in the experiment on MDA-MB-435 melanoma; 16.9% with MCF7 breast. The growth with HCT-116 colon was 25.8%; in the experiment on HCC-2998 colon, 39.7%; with KM12 colon it was 23.2%.

With `COc1cc(-c2cc(-c3nc4cc(Cl)c(Cl)cc4[nH]3)[nH]n2)cc(OC)c1OC`, the growth is 54.5% in the experiment with SR leukemia; -7.57% (active) in the experiment on RPMI-8226 leukemia; 101% with OVCAR-5 ovarian; 52.5% in the experiment on OVCAR-4 ovarian; 104% in the experiment with SK-OV-3 ovarian; 87.2% with IGROV1 ovarian. The growth with OVCAR-3 ovarian was 52.2%; in the experiment on NCI/ADR-RES ovarian, 39.1%; in the experiment on T-47D breast, -10.8% (active); in the experiment on BT-549 breast, 35.3%; in the experiment on MDA-MB-435 melanoma it was 66.1%; with SW-620 colon, 82.7%. For the same molecule, the growth with MCF7 breast is 47.6%; in the experiment with HCT-116 colon, 52.6%; with HCC-2998 colon, 92.3%; in the experiment on KM12 colon, 51.5%.

Turning to `COc1ccc(-c2cc(/C=C/C(=O)c3ccc(N)cc3)[nH]n2)cc1`, the growth was -20.2% (active) in the experiment with SR leukemia; -29.9% (active) with RPMI-8226 leukemia; 54.5% with OVCAR-5 ovarian; 33.1% in the experiment on OVCAR-4 ovarian; -8.64% (active) with SK-OV-3 ovarian; 32.8% in the experiment with IGROV1 ovarian. Also, the growth with OVCAR-3 ovarian was -34.1% (active); in the experiment with NCI/ADR-RES ovarian it was 17.5%; in the experiment on T-47D breast, 21%; in the experiment on BT-549 breast it was 9.81% (active); in the experiment with MDA-MB-435 melanoma it was 14.7%; in the experiment on SW-620 colon, -38.1% (active). Further, the growth is 18.4% in the experiment with MCF7 breast, 8.45% (active) with HCT-116 colon, 35.4% with HCC-2998 colon and 3.29% (active) with KM12 colon.

`NNC(=O)c1nc2ccccc2[nH]1`: the growth with SR leukemia is 96.4%; in the experiment on OVCAR-8 ovarian, 97.1%; in the experiment with OVCAR-5 ovarian it was 97.9%; in the experiment on OVCAR-4 ovarian, 118%; with SK-OV-3 ovarian, 83.3%; with IGROV1 ovarian, 106%. Besides, the growth in the experiment with OVCAR-3 ovarian is 108%; with HS 578T breast, 109%; with NCI/ADR-RES ovarian, 112%; with T-47D breast, 89.8%; in the experiment with BT-549 breast, 95.4%; with MDA-MB-435 melanoma, 109%. Further, the growth in the experiment with SW-620 colon was 105%; in the experiment with MCF7 breast, 104%; with HCT-116 colon it was 91.3%; with HCC-2998 colon, 104%; in the experiment on KM12 colon it was 102%.

With `Cc1cc(C)nc(NC(N)=NCCc2ccccc2)n1`, the growth was 19.2% in the experiment with SR leukemia; 49.7% with RPMI-8226 leukemia; 53.4% in the experiment with OVCAR-8 ovarian; 72% with OVCAR-5 ovarian; 46.7% in the experiment on SK-OV-3 ovarian; 40% with IGROV1 ovarian. Besides, the growth is 33.5% in the experiment with OVCAR-3 ovarian; 45.3% with HS 578T breast; 85.9% in the experiment on NCI/ADR-RES ovarian; 36.1% in the experiment on T-47D breast; -7.44% (active) with MDA-MB-435 melanoma; 32.2% with SW-620 colon. In addition, the growth was 17.3% in the experiment with MCF7 breast, 27.9% in the experiment with HCT-116 colon and 22.5% in the experiment on KM12 colon.
